Experimental findings from PubChem BioAssay (EPA / NIEHS) are described below.

One may read the AC50 as the midpoint of the concentration-response curve, whichever way the signal moves.

Activity calls are given as the source filed them. How the source made its calls: active means hit-call score of the fitted dose curve at least 0.9, where 1 is the maximum; inactive means score below 0.9.

Sequence of Fatty acid synthase (Homo sapiens) (P49327 whole entry, looked up): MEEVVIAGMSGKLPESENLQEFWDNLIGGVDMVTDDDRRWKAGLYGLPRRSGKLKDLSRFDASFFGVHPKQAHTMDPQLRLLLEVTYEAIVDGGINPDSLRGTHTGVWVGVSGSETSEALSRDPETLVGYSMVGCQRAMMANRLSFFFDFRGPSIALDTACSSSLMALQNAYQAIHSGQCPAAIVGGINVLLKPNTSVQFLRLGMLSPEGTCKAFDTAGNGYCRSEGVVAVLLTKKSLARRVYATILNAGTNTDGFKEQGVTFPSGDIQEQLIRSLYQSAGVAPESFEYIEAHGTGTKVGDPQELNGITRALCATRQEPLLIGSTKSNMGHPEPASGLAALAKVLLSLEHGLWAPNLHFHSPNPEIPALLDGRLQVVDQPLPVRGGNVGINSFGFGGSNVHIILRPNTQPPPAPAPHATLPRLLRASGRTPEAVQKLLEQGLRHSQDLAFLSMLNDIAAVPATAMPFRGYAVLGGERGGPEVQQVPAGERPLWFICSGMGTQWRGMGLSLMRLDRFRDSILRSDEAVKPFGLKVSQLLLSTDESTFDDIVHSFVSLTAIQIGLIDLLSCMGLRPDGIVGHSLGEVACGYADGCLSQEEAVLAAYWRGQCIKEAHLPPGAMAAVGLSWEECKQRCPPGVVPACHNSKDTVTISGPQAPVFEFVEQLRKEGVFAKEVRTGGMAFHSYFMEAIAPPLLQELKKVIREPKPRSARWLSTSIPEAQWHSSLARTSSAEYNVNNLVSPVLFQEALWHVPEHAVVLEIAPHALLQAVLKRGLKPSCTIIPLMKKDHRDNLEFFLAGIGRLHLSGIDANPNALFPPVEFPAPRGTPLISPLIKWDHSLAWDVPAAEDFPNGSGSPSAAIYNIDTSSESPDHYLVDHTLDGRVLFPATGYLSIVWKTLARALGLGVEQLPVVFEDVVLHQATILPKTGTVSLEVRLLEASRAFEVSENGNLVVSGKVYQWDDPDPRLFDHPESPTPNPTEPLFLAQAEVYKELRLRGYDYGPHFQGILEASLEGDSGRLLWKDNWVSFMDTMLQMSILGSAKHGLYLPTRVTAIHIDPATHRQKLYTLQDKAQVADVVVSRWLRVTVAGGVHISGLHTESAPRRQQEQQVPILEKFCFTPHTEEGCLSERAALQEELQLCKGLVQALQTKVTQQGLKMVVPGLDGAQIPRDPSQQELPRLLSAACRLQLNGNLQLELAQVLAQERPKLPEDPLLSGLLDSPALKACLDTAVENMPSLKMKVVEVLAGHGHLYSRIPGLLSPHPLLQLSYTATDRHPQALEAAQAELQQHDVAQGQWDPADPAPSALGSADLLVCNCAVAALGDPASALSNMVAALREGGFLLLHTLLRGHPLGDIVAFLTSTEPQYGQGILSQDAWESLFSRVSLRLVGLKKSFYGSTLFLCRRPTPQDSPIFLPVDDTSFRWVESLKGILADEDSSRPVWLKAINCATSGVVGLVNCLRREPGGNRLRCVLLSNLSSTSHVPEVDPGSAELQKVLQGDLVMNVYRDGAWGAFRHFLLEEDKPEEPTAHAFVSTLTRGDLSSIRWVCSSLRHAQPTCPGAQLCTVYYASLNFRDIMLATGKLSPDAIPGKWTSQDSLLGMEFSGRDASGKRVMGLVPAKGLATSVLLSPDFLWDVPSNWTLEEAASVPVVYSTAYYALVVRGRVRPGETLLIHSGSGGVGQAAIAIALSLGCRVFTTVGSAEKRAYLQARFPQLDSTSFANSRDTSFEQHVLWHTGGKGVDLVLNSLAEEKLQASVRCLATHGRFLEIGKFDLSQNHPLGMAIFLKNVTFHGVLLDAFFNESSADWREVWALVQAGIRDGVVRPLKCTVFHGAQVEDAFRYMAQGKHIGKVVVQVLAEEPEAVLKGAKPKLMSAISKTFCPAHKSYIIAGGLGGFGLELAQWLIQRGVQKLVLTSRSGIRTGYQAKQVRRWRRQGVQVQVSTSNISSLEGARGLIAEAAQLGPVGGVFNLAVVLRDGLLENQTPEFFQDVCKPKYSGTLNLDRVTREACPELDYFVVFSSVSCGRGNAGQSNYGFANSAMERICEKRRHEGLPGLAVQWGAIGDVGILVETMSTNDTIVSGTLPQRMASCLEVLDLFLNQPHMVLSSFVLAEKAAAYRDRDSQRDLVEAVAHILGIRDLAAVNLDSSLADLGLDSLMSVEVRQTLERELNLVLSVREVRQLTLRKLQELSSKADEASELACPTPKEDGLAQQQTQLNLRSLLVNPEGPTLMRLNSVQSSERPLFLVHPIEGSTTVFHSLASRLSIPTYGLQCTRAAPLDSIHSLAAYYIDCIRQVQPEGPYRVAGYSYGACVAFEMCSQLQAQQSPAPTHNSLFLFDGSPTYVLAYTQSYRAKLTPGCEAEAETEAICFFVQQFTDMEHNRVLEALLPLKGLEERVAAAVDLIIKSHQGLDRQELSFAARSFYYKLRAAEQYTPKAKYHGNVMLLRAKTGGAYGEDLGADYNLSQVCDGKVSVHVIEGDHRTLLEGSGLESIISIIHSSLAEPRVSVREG

Read-out in the test: Fatty acid synthase (Homo sapiens) (UniProt P49327)
Nature of the test: LTEA_HepaRG_FASN: Life Technologies and Expression Analysis (LTEA) Assay for Fatty Acid Synthase (FASN) using HepaRG (AID 2283448).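 On AC50: differentiated human HepaRG liver cells in serum-free induction medium.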 To be noted: mRNA level, 48 h; actives raise or lower the signal. In outline:
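In human HepaRG cultures, 48 h chemical exposure (up to 100 uM, 0.5% DMSO) preceded TaqMan qRT-PCR of FASN.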
Regarding `Nc1nc(Cl)nc2c1ncn2[C@H]1C[C@H](O)[C@@H](CO)O1`, the AC50 was 1.59 µM (active).

`CCCCCCCCCC[N+](C)(C)[O-]`: the result was inactive. On the same count and under the same terms, in the case of `Oc1ccc(O)cc1` it was “inactive”.

In the case of `O=C(O)CN(CC(=O)O)CC(=O)O`, the result was inactive. Same read-out and setting: with `O=C1c2c(O)cccc2Cc2cccc(O)c21` the entry was “inactive”.

Take `O=C1OC(c2ccc(O)cc2)(c2ccc(O)cc2)c2ccccc21`: the concentration at half-maximal activity (AC50) is 89.6 µM (active).

Turning to `CC(COCC(C)OC(=O)c1ccccc1)OC(=O)c1ccccc1` (centres undefined), the compound was classed as inactive. As for `C#CC(O)C(CC)CCCC` (centres undefined), the call was inactive. As for `O=C(O)c1[nH]n(-c2ccc(S(=O)(=O)O)cc2)c(=O)c1N=Nc1ccc(S(=O)(=O)O)cc1`, the compound was called inactive. Same read-out and setting: in the case of `CS(=O)(=O)c1ccc([C@@H](C[C@H]2CCC(=O)C2)C(=O)Nc2cnccn2)cc1Cl` it was “inactive”.

`CC1=C(C)S(=O)(=O)CCS1(=O)=O`: the concentration at half-maximal activity (AC50) was 81.6 µM (active).

In the case of `CCN(CC)CCOc1ccc(C(=C(Cl)c2ccccc2)c2ccccc2)cc1`, the outcome was inactive. On to `Oc1ccccc1O`, for which the call was inactive.

As for `O=C1NC(=O)C(c2ccccc2)(c2ccccc2)N1`, the compound was classed as inactive. Consider `CN(C)C(=O)NC1(c2ccccc2)CCN(CCC[C@]2(c3ccc(Cl)c(Cl)c3)CCCN(C(=O)c3ccccc3)C2)CC1`, for which the AC50 was 16.5 µM (active).

`CC(=O)O`: the outcome was inactive.

`O=C(Oc1ccccc1)c1cccc(C(=O)Oc2ccccc2)c1`: the call was inactive. As for `O=C(O)CC(O)(CC(=O)O)C(=O)O`, the result was inactive.

Take `Cc1c(C)c2c(c(C)c1O)CCC(C)(COc1ccc(CC3SC(=O)NC3=O)cc1)O2` (centres undefined): the compound was classed as inactive. As for `CC(=O)[C@@]1(O)CC[C@H]2[C@@H]3CCC4=CC(=O)CC[C@]4(C)[C@H]3CC[C@@]21C`, the AC50 is 50 µM (active). In the case of `CCCCc1nc2cccnc2n1Cc1ccc(-c2ccccc2-c2nnn[nH]2)cc1`, the AC50 is 50 µM (active). For the compound `CC(C)(O)c1ccc(CNC(=O)c2cccnc2Oc2ccc(F)cc2)cc1`, the outcome was inactive. Still for that read-out and setting: with `Cc1cc(Cc2ccc(N)c(C)c2)ccc1N` the entry was “inactive”. Regarding `COc1ccc(C(=O)Nc2nc3ccccc3c(NCc3ccccc3)c2C#N)cc1`, the AC50 was 10.3 µM (active). Take `S=c1[nH]c2ccccc2s1`: the result was inactive. For the compound `CC(=O)O[C@]1(C(C)=O)CC[C@H]2[C@@H]3C=C(Cl)C4=CC(=O)[C@@H]5C[C@@H]5[C@]4(C)[C@H]3CC[C@@]21C`, the AC50 is 50 µM (active). In the case of `OCC(O)CO`, the compound was called inactive.

As to `CCC(C)N(C)C(=O)c1cc2ccccc2c(-c2ccccc2Cl)n1` (centres undefined), the call was inactive. As for `c1ccc2occc2c1`, the result was inactive.
